Here are results for 15 compounds from PubChem BioAssay (NCI).

Compounds without any hit were thinned out: in the full panel of roughly 83,000, 20% have a hit.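 96-well plates, one dose, 48 hours. Percent growth reported; active if below 10.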 Active and inactive are the calls of the source.

Assay in all cases: NCI-60 one-dose screen, 48 h (100 = growth as untreated, 0 = no growth, -100 = all killed)
Conditions in all cases: 10 µM unless noted

Test [1] deals with HCT-15 colon.
Test [2] relates to HT29 colon.
Test [3] concerns SNB-19 CNS.
In test [4] the test system is U251 CNS.
The test system of test [5] is PC-3 prostate.
Test [6] has as its system SK-MEL-5 melanoma.
Test [7] deals with UACC-62 melanoma.
In test [8] the test system is LOX IMVI melanoma.
The subject of test [9] is SK-MEL-28 melanoma.

For the compound `CCOC(=O)C(CC(c1ccccc1)N1CCCCC1)[N+](=O)[O-]` (stereo not given), the growth in test [1] was 74.9% (inactive); in test [2] it was 95.4% (inactive); in test [3], 89.5% (inactive); in test [4], 73.7% (inactive); in test [5], 67.2% (inactive); in test [6] it was 91.2% (inactive). In addition, the growth in test [7] was 59.9% (inactive); in test [8], 63.8% (inactive); in test [9], 98.8% (inactive).
In the case of `COC1(OC)C2(Cl)C=C(c3ccccc3)C1(Cl)C(Cl)=C2Cl` (stereo not given), the growth in [1] was 119% (inactive); in test [2], 83.5% (inactive); in [3], 102% (inactive); in test [5], 86.2% (inactive); in test [6] it was 104% (inactive); in [7], 96.6% (inactive). The figures for the growth in test [8] and in test [9] were 90% (inactive) and 102% (inactive), respectively.
For `O=S(=O)(Nc1ccccc1Cl)c1ccc(-c2cnc(C3CC3)o2)cc1`, the growth is 24.4% (inactive) in test [1]; 12.5% (inactive) in test [2]; 39.2% (inactive) in test [3]; 25% (inactive) in test [4]; 19.6% (inactive) in test [5]; 17.3% (inactive) in test [6]. Also, the values for the growth in test [7] and in [8] were 40.2% (inactive) and 44.5% (inactive), respectively.
Regarding `Cc1ccc(C)c2c1sc1nc3nc4sc5ccccc5n4c(=N)c3c(=O)n12`, the growth is 102% (inactive) in [1]; 104% (inactive) in test [2]; 89.4% (inactive) in [3]; 107% (inactive) in test [4]; 71.5% (inactive) in test [5]; 94.6% (inactive) in test [6]. Moreover, the growth in test [7] is 120% (inactive); in [8], 92.6% (inactive); in test [9], 110% (inactive).
For the compound `Cc1cc(=O)[nH]n1-c1cc(Cl)ccc1N`, the growth is 92.4% (inactive) in test [1]; 102% (inactive) in test [2]; 112% (inactive) in test [3]; 108% (inactive) in test [4]; 106% (inactive) in test [5]; 112% (inactive) in test [6]. Also, the growth in test [8] is 94.7% (inactive); in [9], 115% (inactive).
As for `Cc1cc(C)c(S(=O)O)c(C)c1`, the growth in test [1] is 111% (inactive); in [2], 100% (inactive); in test [3], 102% (inactive); in test [4] it was 105% (inactive); in test [5], 94.6% (inactive); in test [6] it was 105% (inactive). Moreover, the results for the growth in [7], in test [8] and in test [9] were 102% (inactive), 93.9% (inactive) and 113% (inactive), respectively.
As to `COc1cc(-c2nc(Nc3nc4ccccc4[nH]3)nc(N)c2C#N)cc(OC)c1OC`, the growth in test [1] is 59.1% (inactive); in test [2] it was 32% (inactive); in test [3] it was 69.2% (inactive); in [4], 56.8% (inactive); in [5], 44.7% (inactive); in test [7], 44.5% (inactive). The growth is 69.5% (inactive) in [8] and 72% (inactive) in test [9].
In the case of `CN1CCn2c(c(Sc3ccc(C(=O)NO)cc3)c3ccccc32)C1=O`, the growth in test [1] was 14.6% (inactive); in test [2] it was 44.3% (inactive); in test [3], -26.4% (active); in test [4] it was -60.5% (active); in [5], -35.2% (active); in test [7], -61.4% (active). For the same compound, the results for the growth in test [8] and in test [9] were -44.2% (active) and -33.4% (active), respectively.
In the case of `CSC1=CC(=O)c2ccccc2C1=O`, the growth in [1] is 101% (inactive); in test [2] it was 103% (inactive); in test [3], 94.2% (inactive); in [4], 92.2% (inactive); in [5], 67.3% (inactive); in [6], 89.4% (inactive). The growth is 79.7% (inactive) in test [7] and 68.5% (inactive) in test [8].
In the case of `COC(=O)c1cc(-c2ccc(C)cc2)n(C(=O)CSc2nc3sc(C(N)=O)c(C)c3c(=O)n2Cc2ccccc2)n1`, the growth was 98.1% (inactive) in test [1], 115% (inactive) in [2], 102% (inactive) in [4] and 86.1% (inactive) in test [5].
As to `C[C@]1(CO)C[C@@H](O)C[C@]2(C)[C@@H]1CC[C@@]13C[C@@H]4[C@@H](C[C@H]12)[C@]4(C)C3`, the growth in test [1] was 103% (inactive); in [2], 105% (inactive); in [3] it was 95.7% (inactive); in test [4], 104% (inactive); in test [5], 99% (inactive); in test [6], 99% (inactive). The growth in test [7] was 94.1% (inactive); in test [8], 107% (inactive).
On to `Cc1ccc2c(N/N=C\c3ccco3)cc(C)nc2n1`, for which the growth in test [1] was 36.6% (inactive); in test [2], 26.6% (inactive); in test [3], 87.4% (inactive); in [5] it was 70.5% (inactive); in test [6], 94.8% (inactive); in test [7] it was 51.1% (inactive). Moreover, the growth is 46.5% (inactive) in test [8] and 80.5% (inactive) in test [9].
Regarding `COc1cc(/C=C/C(=O)CC(=O)/C=C/c2cc(Br)c(OC)c(OC)c2)cc(Br)c1OC`, the growth is 109% (inactive) in test [1]; 103% (inactive) in test [2]; 99.8% (inactive) in [3]; 105% (inactive) in [4]; 105% (inactive) in [5]; 108% (inactive) in [6]. Besides, the growth is 101% (inactive) in test [7], 97.8% (inactive) in test [8] and 106% (inactive) in [9].
Turning to `CCC12CCC3c4ccc(O)cc4CCC3C1CC(O)C2O` (stereo not given), the growth was 57.4% (inactive) in test [1]; 96.9% (inactive) in [2]; 90.1% (inactive) in test [3]; 56.5% (inactive) in test [4]; 85.5% (inactive) in test [5]; 67.6% (inactive) in test [7]. The growth in [8] was 81% (inactive); in test [9], 67.2% (inactive).
Regarding `COc1cc(/C=C/C(=O)C2=C(/C=C/c3ccc(O)c(OC)c3)NC(=O)NC2c2ccc(O)c(OC)c2)ccc1O` (stereo not given), the growth in test [1] was 97.4% (inactive); in test [2] it was 54.1% (inactive); in [3] it was 96.5% (inactive); in [4], 86.3% (inactive); in test [5], 76.7% (inactive); in [7] it was 94.2% (inactive). For the same compound, the values for the growth in test [8] and in test [9] were 98.7% (inactive) and 103% (inactive), respectively.
